Screens deposited in PubChem BioAssay by several laboratories.
This is a sample that favours compounds with a hit; in the whole collection about 3.1% have one here.
p47phox inh – p47phox/p22phox peptide binding inhibitors, primary screen, biochemical, uHTS, NADPH oxidase regulatory subunit; Neutrophil cytosol factor 1 (Homo sapiens), P14598; fluorescence polarization, 2 h; inhibition, % at 24.7 µM; 220,000 tested, 0.53% active; AID 1274, 2008;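 active = inhibition above about 30%, limit read from the data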
Target sequence (P14598 whole entry, looked up): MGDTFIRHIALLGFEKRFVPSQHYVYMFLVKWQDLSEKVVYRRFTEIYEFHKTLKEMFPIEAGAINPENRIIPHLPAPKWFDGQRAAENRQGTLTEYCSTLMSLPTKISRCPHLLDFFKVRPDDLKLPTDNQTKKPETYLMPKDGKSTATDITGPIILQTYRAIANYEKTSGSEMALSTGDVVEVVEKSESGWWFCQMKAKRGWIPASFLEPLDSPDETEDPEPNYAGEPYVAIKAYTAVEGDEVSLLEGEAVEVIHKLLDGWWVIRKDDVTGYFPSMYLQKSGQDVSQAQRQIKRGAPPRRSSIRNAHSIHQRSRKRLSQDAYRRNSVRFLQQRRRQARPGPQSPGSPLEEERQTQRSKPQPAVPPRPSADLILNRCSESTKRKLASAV
Mcl1-Noxa inh – Mcl-1/Noxa binding inhibitors, primary screen, biochemical, TR-FRET, 1536-well; TR-FRET Mcl-1/Noxa peptide binding, 2 h; AID 1022, 2008; Induced myeloid leukemia cell differentiation protein Mcl-1 (Homo sapiens), Q07820; 220,000 tested, 1.5% active; inhibition, % at 21.7 µM;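 active = compounds that cut the protein-peptide binding signal by more than 50% relative to plate controls in a single-dose test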;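 also: His-tagged Mcl-1 with rhodamine Noxa BH3 peptide and terbium anti-His antibody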
Mcl-1 Bim block – inhibitors of Bim peptide binding to Mcl-1, primary screen, biochemical, bead-based flow cytometry, multiplex | Bim peptide-Mcl-1 binding | inhibition, % at 10 µM | Induced myeloid leukemia cell differentiation protein Mcl-1 (Homo sapiens), Q07820 | 190,000 tested, 0.1% active | AID 1009, 2008; in the data active = inhibition above about 40%
Mcl1-Bid inh – Mcl-1/Bid binding inhibitors, primary screen, biochemical, TR-FRET, 1536-well; 220,000 tested, 0.97% active; inhibition, % at 21.7 µM; TR-FRET Mcl-1/Bid-Dy647 peptide binding;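 active = compounds that cut the binding signal by more than half at the single screening dose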;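 also: His-tagged Mcl-1 with europium anti-His antibody binding Bid BH3 peptide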
14-3-3 Bad inh – inhibitors of 14-3-3 zeta/Bad binding, primary screen, biochemical, TR-FRET, bovine 14-3-3 zeta; inhibition, % at 21.7 µM; TR-FRET 14-3-3zeta/Dy647-pBad peptide displacement, 1 h; 220,000 tested, 0.71% active; 14-3-3 protein zeta/delta (Bos taurus), P63103;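 active = inhibition above about 70%, limit read from the data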
Target sequence (P63103 whole entry, looked up): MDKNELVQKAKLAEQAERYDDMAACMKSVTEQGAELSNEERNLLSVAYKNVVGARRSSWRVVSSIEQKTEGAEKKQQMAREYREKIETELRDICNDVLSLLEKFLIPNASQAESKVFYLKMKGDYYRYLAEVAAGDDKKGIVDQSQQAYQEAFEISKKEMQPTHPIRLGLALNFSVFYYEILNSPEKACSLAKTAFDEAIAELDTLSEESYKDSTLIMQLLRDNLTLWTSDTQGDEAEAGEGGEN
Hits are given with their value; - = inactive; . = no result given; [ ] = another dose, or the depositor's remark.

SMILES | p47phox inh | Mcl1-Noxa inh | Mcl-1 Bim block | Mcl1-Bid inh | 14-3-3 Bad inh
O=[N+]([O-])/C(C(Cl)=C(Cl)Cl)=C(\Nc1ccc(F)cc1)n1cncn1 | - | - | - | 73 | -
COCc1ccc(C(=O)NC(C)c2cnn(-c3ccccc3C)c2C)o1 (stereo not drawn) | - | - | - | - | -
O=C(Nc1cccnc1Cl)c1ccc(=O)oc1 | - | - | . | - | -
CCCNC(=S)N(Cc1ccccc1)Cc1nc2ccccc2c(=O)[nH]1 | - | - | - | - | -
CC(C)(C)N=C1C([N+](=O)[O-])=CC=C2C1=NC1(CCCCC1)N2O | - | - | - | - | -
Cc1cc(N/N=C/c2ccc(O)cc2)nc(NS(=O)(=O)c2ccccc2)n1 | - | 53 | - | - | -
O=C1CCCC(O)=C1N=Nc1ccc(C(=O)O)cc1 | 31.9 | 54.0 | . | - | -
COC(=O)c1ccccc1NC(=O)COC(=O)/C=C/c1ccco1 | - | - | - | 94.6 | -
COc1cc(-c2nnc(SCc3cc(=O)oc4cc(O)c(O)cc34)o2)cc(OC)c1OC | - | 77.1 | - | - | -
CN(C)c1ccc(/C=C2/SC(=O)N(CCN=C3NS(=O)(=O)c4ccccc43)C2=O)cc1 | - | 52 | 78 | - | -
COc1ccc(NC(=O)c2cc3cccc(OC)c3oc2=Nc2ccc(C(=O)O)cc2)cc1OC | - | 77 | - | - | -
CCOC(=O)C1(Cc2ccc(OC)cc2)CCN(C(=O)[C@@H]2CCCN2C(C)=O)CC1 | - | - | . | - | -
C#CCOCCOCCOCCNc1nc(N2CCN(C(=O)[C@H]([C@@H](C)CC)n3cc([C@@H](N)CC(C)C)nn3)CC2)nc(N2CCN(C(=O)[C@H](CCCCN)n3cc([C@@H](N)C(C)CC)nn3)CC2)n1 (stereo partly drawn) | . | - | - | - | -
CN(C)c1ccc(C(c2ccc(N(C)C)cc2)c2ccc([N+](=O)[O-])cc2)cc1 | 37.5 | - | . | - | -
O=C(NCCCCNC(=O)C(F)(F)F)C(F)(F)F | - | - | - | - | -
CC(=O)CCc1c(C)c2cccc(C)c2[nH]c1=O | - | - | - | - | -
O=C(/C=C/c1cc2ccccc2o1)c1ccccc1O | - | - | . | - | -
O=C(COC(=O)c1ccc([N+](=O)[O-])s1)Nc1ncc(C(F)(F)F)cc1Cl | - | - | - | - | -
COc1ccccc1NS(=O)(=O)c1cccc(C(=O)N/N=C/c2ccc3c(c2)OCCO3)c1 | - | - | - | - | -
N#C/C(=C\c1cn(-c2ccccc2)nc1-c1cccnc1)c1nnc2n1CCCCC2 | - | - | - | - | -
COc1ccc(/C=N/NS(=O)(=O)c2ccccc2)cc1OC(=O)c1ccc(C)cc1 | - | - | - | 85.9 | -
CCOC(=O)C1=C(O)/C(=C\c2ccc(OC)c(OC)c2)N=C1C | - | - | - | - | -
CN1CCN(C(=S)c2cn(Cc3ccccc3F)c3ccccc23)CC1 | - | - | - | 86 | -
Cc1ccc(-n2c(O)c(C=NC3CCS(=O)(=O)C3)c3ccccc3c2=O)cc1 (stereo not drawn) | 51.2 | - | - | - | -
COC(=O)/C(=C/c1cn(C(C)=O)c2ccccc12)[N+](=O)[O-] | - | 61 | . | - | -
SMILES | p47phox inh | Mcl1-Noxa inh | Mcl-1 Bim block | Mcl1-Bid inh | 14-3-3 Bad inh
Cc1cc(NC(=O)CSc2nc(=O)cc(N)n2-c2ccc(Cl)cc2)no1 | . | - | - | - | -
O=C(N/N=C/c1ccc2c(c1)OCO2)c1ccc(COc2cccc3cccnc23)cc1 | - | - | - | - | -
CCOC(=O)C1C(=O)OC(C)(C)C1C(C)C(=O)c1ccc(C)cc1C (stereo not drawn) | - | - | - | - | -
CN=C(C)/C(C(=O)OC)=C(/O)c1c(F)cccc1F | - | - | . | - | -
CCc1cc2c(N=Nc3c(O)[nH]c4ccccc34)ncnc2s1 | - | - | - | - | -
N#CCCN(Cc1cccnc1)C(=S)Nc1ccccc1Cl | 37 | - | - | - | -
Cc1nc(SCC(=O)NC(=O)NC(C)C)nc(C)c1C | - | 64 | - | - | -
COc1cc2nc(CN3CCN(C(c4ccccc4)c4ccccc4)CC3)[nH]c(=O)c2cc1OC | 63 | - | . | - | -
O=C(CCNc1ccc(Cl)cc1)c1cccs1 | - | - | - | - | -
Cc1cc(C(=O)NN=C2CCCCCC2)c(C)o1 | - | - | . | - | -
O=C(COc1ccccc1-c1ccccc1)NCc1cccc(Cl)c1 | - | - | - | - | -
COc1ccc(OCC(=O)N/N=c2\oc3c(OC)cccc3cc2C(N)=O)cc1 | - | - | - | - | -
Cc1nn(Cc2ccc(F)cc2)c2sc(C(=O)Nc3ccc(N4CCOCC4)cc3N3CCOCC3)cc12 | - | 75.7 | - | - | -
O=C(NN=C1CCCC1)C1COc2ccccc2O1 (stereo not drawn) | - | - | - | - | -
COc1ccc(Br)cc1CN(C)CC(=O)Nc1c(Cl)cccc1Cl | - | - | - | - | -
COC(=O)C1=C(C(=O)OC)C(c2cc(Br)ccc2O)c2sc(=O)[nH]c2S1 (stereo not drawn) | - | 87.0 | - | - | -
CCCCC(=O)NC(=S)Nc1nnn(CCC)n1 | - | - | - | - | -
CCNc1nc(NCC)n2c(SCC(=O)c3ccccc3Cl)nnc2n1 | - | - | - | - | -
O=C(CSC(=S)N1CCCCC1)Nc1ncc2c(n1)CCCC2=O | - | - | . | - | -
C(=N\c1nc2ccccc2n1Cc1ccccc1)/c1cccs1 | - | - | - | 51 | -
CC(NS(=O)(=O)c1cccc(Cl)c1)C(=O)N(C)C1CCN(C)CC1 (stereo not drawn) | - | 53 | - | - | -
CC1CN(Cc2c(O)ccc3c2oc(=O)c2ccccc23)CC(C)O1 (stereo not drawn) | - | - | . | - | 83
Oc1[nH]c2ccccc2c1N=Nc1ncnc2c1oc1ccccc12 | - | 65 | . | - | -
CC(=O)N/N=C(\C)C1COc2ccccc2O1 (stereo not drawn) | - | - | . | - | -
COc1cc(/C=C2\SC(=O)NC2=O)ccc1Oc1ccc([N+](=O)[O-])cc1[N+](=O)[O-] | - | 87 | - | - | -
SMILES | p47phox inh | Mcl1-Noxa inh | Mcl-1 Bim block | Mcl1-Bid inh | 14-3-3 Bad inh
O=C(OCc1ccc(F)cc1)c1ccc2ccccc2n1 | - | - | - | - | -
CCOC(=O)c1cnc(-n2nc(C)cc2C)nc1Nc1ccc(N(C)C)cc1 | - | 72 | - | - | -
CCOC(=O)c1c2c([nH]c(=S)c1C#N)CCCC2 | - | - | . | - | -
C/C(=N\NC(=O)c1ccccn1)c1ccc(C(=O)O)s1 | - | - | - | - | -
CCc1[nH]c(=O)c(C#N)c2c1CCCC2 | 33 | - | - | - | .
Clc1cc2c(c(CSc3nc4ccccc4n4cccc34)c1)OCOC2 | - | - | . | - | -
O=C(COC(=O)/C=C/c1ccco1)Nc1ccccc1 | - | - | - | - | -
COc1ccc(S(=O)(=O)c2ccc(OC)cc2)cc1 | - | - | - | - | -
N#Cc1c(NC(=O)CSc2ccccn2)oc(-c2ccccc2)c1-c1ccccc1 | - | - | - | - | -
c1ccc(-c2nc(NCc3cccnc3)c3oc4ccccc4c3n2)cc1 | - | - | - | 63 | 81
